Data on 8 molecules can be found in PubChem BioAssay (NCI).

Test systems include SK-MEL-2 melanoma; EKVX NSCLC; SN12C renal; UO-31 renal; TK-10 renal; ACHN renal; CAKI-1 renal; MOLT-4 leukemia; SR leukemia; RPMI-8226 leukemia; OVCAR-8 ovarian; OVCAR-5 ovarian; OVCAR-4 ovarian; IGROV1 ovarian; OVCAR-3 ovarian; HS 578T breast; NCI/ADR-RES ovarian; CCRF-CEM leukemia; SK-OV-3 ovarian; A498 renal.
Holding throughout (assay): NCI-60 one-dose screen, 48 h (100 = growth as untreated, 0 = no growth, -100 = all killed)
What all share (settings): 10 µM unless noted

Compounds without any hit were thinned out: in the full panel of roughly 83,000, 20% have a hit.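 Negative percent growth values reflect cell death: -40 means 40% of the cells present at the start died, and -100 means all died.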 Unmarked numbers belong to inactive results. Calls of active or inactive are those of the source. Rule for the calls: active = growth percent below 10; inactive = the rest.

Consider `Cc1nc(Nc2ccccn2)sc1C(=O)/C=C/c1ccc(Br)cc1`, for which the growth with SK-MEL-2 melanoma is 97.7%; with EKVX NSCLC it was 60.4%; in the experiment on SN12C renal it was 78.8%; in the experiment with UO-31 renal, 49.7%; in the experiment with TK-10 renal, 127%; in the experiment on ACHN renal, 75.2%. Further, the growth in the experiment on CAKI-1 renal is 53.4%; in the experiment with MOLT-4 leukemia it was 80%; in the experiment on SR leukemia, 16.9%; in the experiment on RPMI-8226 leukemia it was 42.5%; in the experiment with OVCAR-8 ovarian it was 78.2%; in the experiment on OVCAR-5 ovarian it was 95.2%. The growth in the experiment on OVCAR-4 ovarian was 81.9%; in the experiment with IGROV1 ovarian, 77.7%; in the experiment with OVCAR-3 ovarian it was 48.4%; in the experiment with HS 578T breast, 77.9%; in the experiment with NCI/ADR-RES ovarian, 57.7%.

As to `CN1C(=O)CCC(N2C(=O)c3cccc(NCCOCCOCCNC(=O)c4cc5c(o4)C(=O)c4ccccc4C5=O)c3C2=O)C1=O` (configuration not stated), the growth in the experiment with SK-MEL-2 melanoma was 6.39% (active); with EKVX NSCLC, 9.9% (active); in the experiment on SN12C renal, -86.2% (active); in the experiment with UO-31 renal, -52.6% (active); with TK-10 renal, 32.4%; in the experiment on ACHN renal it was 8.82% (active). Moreover, the growth with CAKI-1 renal is -0.721% (active); in the experiment on MOLT-4 leukemia, 11.1%; in the experiment with SR leukemia, 7.99% (active); in the experiment on OVCAR-8 ovarian it was 2.72% (active); in the experiment with OVCAR-5 ovarian it was -85.5% (active); with OVCAR-4 ovarian, -95.3% (active). The growth in the experiment on IGROV1 ovarian was -20.1% (active); with OVCAR-3 ovarian it was -44.7% (active); with NCI/ADR-RES ovarian it was 45.1%.

In the case of `CC(C)(C)c1ccc(C(=O)Nc2sc3c(c2C(N)=O)CCC(=O)C3)cc1`, the growth in the experiment with SK-MEL-2 melanoma was 2.34% (active); in the experiment with EKVX NSCLC, 5.58% (active); with SN12C renal it was -1.37% (active); in the experiment with UO-31 renal, -99.6% (active); in the experiment on TK-10 renal, -33.9% (active); in the experiment on ACHN renal, -98.6% (active). Moreover, the growth is -74.9% (active) in the experiment on CAKI-1 renal; 1.49% (active) in the experiment with CCRF-CEM leukemia; 4.19% (active) in the experiment on MOLT-4 leukemia; 11.1% with SR leukemia; 12.3% with OVCAR-5 ovarian; -21.6% (active) with IGROV1 ovarian. In addition, the growth was -78.8% (active) in the experiment with OVCAR-3 ovarian, -12% (active) with HS 578T breast and -0.603% (active) in the experiment on NCI/ADR-RES ovarian.

As to `COC1(CC[C@@H](C)COC2OC(CO)C(O)C(O)C2O)O[C@H]2C[C@H]3[C@@H]4CC=C5C[C@@H](OC6OC(CO)C(OC7OC(C)C(O)C(O)C7O)C(O)C6OC6OC(C)C(O)C(O)C6O)CC[C@]5(C)[C@H]4CC[C@]3(C)[C@H]2[C@@H]1C` (some centres not stated), the growth with SK-MEL-2 melanoma was -71% (active); in the experiment on EKVX NSCLC, 4.85% (active); in the experiment with SN12C renal it was -64.7% (active); in the experiment with UO-31 renal, -65.4% (active); in the experiment with TK-10 renal, -60.4% (active); with ACHN renal, -87.4% (active). The growth in the experiment on CAKI-1 renal is -76.5% (active); in the experiment on CCRF-CEM leukemia, -95.2% (active); in the experiment on MOLT-4 leukemia, -99.1% (active); in the experiment on RPMI-8226 leukemia, -56.3% (active); in the experiment on OVCAR-8 ovarian it was -64.6% (active); with OVCAR-5 ovarian it was -86.6% (active). In addition, the growth was -64.7% (active) in the experiment on OVCAR-4 ovarian; -71.8% (active) in the experiment on SK-OV-3 ovarian; -78.6% (active) in the experiment with IGROV1 ovarian; -73.6% (active) with OVCAR-3 ovarian; -75.6% (active) in the experiment on NCI/ADR-RES ovarian.

Consider `O=c1[nH]nc(-c2ccc(Cl)cc2)cc1Cc1ccccc1`, for which the growth in the experiment with SK-MEL-2 melanoma was 101%; in the experiment with EKVX NSCLC, 86%; with SN12C renal it was 103%; with UO-31 renal, 61.7%; in the experiment on TK-10 renal it was 109%; in the experiment with ACHN renal it was 92.7%. For the same molecule, the growth with A498 renal was 110%; with CCRF-CEM leukemia, 81.6%; in the experiment with MOLT-4 leukemia, 79.6%; in the experiment on SR leukemia, 62.5%; in the experiment on RPMI-8226 leukemia, 41.1%; in the experiment on OVCAR-8 ovarian it was 83%. In addition, the growth is 94.1% with OVCAR-5 ovarian; 95.1% in the experiment on OVCAR-4 ovarian; 99.1% with SK-OV-3 ovarian; 40.9% in the experiment with IGROV1 ovarian; 104% with OVCAR-3 ovarian; 103% in the experiment with HS 578T breast. Further, the growth in the experiment on NCI/ADR-RES ovarian is 98.4%.

For `CCCCCCCCCCCCCCCCCC1=NCCN1C(=O)OCCO`, the growth is 76.8% with SK-MEL-2 melanoma; 83.4% with EKVX NSCLC; 32.7% in the experiment with SN12C renal; 29.5% in the experiment with UO-31 renal; -65.4% (active) in the experiment with TK-10 renal; 38.4% with ACHN renal. In addition, the growth in the experiment with A498 renal was 89.1%; with CCRF-CEM leukemia, -2.98% (active); with MOLT-4 leukemia it was 8.42% (active); with SR leukemia, -10.5% (active); with OVCAR-8 ovarian it was 19.3%; in the experiment with OVCAR-5 ovarian, 68.1%. Also, the growth in the experiment with OVCAR-4 ovarian is 28.2%; in the experiment on SK-OV-3 ovarian, 61.7%; with IGROV1 ovarian, -35.3% (active); with OVCAR-3 ovarian it was 76%; in the experiment on HS 578T breast, 11.6%; in the experiment with NCI/ADR-RES ovarian it was 51.4%.

On to `COc1ccc(-c2nnc(-c3ccc4c(c3)nc(-c3ccccc3)n4C3CCCCC3)o2)cc1`, for which the growth with SK-MEL-2 melanoma is 57.9%; in the experiment on EKVX NSCLC, 73%; in the experiment on SN12C renal it was 65.4%; in the experiment with UO-31 renal, 40.7%; with TK-10 renal, 68.9%; in the experiment with ACHN renal it was 60.5%. Moreover, the growth with A498 renal is 85.2%; with CCRF-CEM leukemia, 35.4%; in the experiment with MOLT-4 leukemia it was 31.5%; in the experiment on SR leukemia it was 58.3%; in the experiment with OVCAR-8 ovarian it was 30.8%; in the experiment on OVCAR-5 ovarian, 95.4%. The growth was 51% in the experiment with OVCAR-4 ovarian; 84.2% in the experiment with SK-OV-3 ovarian; 89.4% with IGROV1 ovarian; 43% in the experiment with OVCAR-3 ovarian; 103% in the experiment on HS 578T breast; 40.1% in the experiment on NCI/ADR-RES ovarian.

On to `O=S(=O)(NCCNc1cc(-c2c(-c3cccc(O)c3)nc3sccn23)ccn1)c1ccc(Cl)cc1`, for which the growth in the experiment on SK-MEL-2 melanoma is 79%; in the experiment with EKVX NSCLC, 62.1%; in the experiment on SN12C renal it was 52.8%; in the experiment with UO-31 renal, 3.45% (active); in the experiment on TK-10 renal, 84.2%; with ACHN renal, 61.2%. Besides, the growth in the experiment with A498 renal was 57.1%; in the experiment with CCRF-CEM leukemia, 40.1%; in the experiment on MOLT-4 leukemia it was 33.9%; with RPMI-8226 leukemia, 41.1%; in the experiment on OVCAR-8 ovarian it was 51.1%; in the experiment on OVCAR-5 ovarian, 107%. The growth in the experiment on OVCAR-4 ovarian is 40.4%; in the experiment with SK-OV-3 ovarian, 75.1%; in the experiment with IGROV1 ovarian, 54.1%; in the experiment with OVCAR-3 ovarian it was 64.2%; with HS 578T breast it was 63.9%; in the experiment with NCI/ADR-RES ovarian, 87.6%.
